The record followed here is ChEMBL document CHEMBL3988442, “University of Dundee, Small-Polar-MMV Screening Library” (2021).

About 960 (1.5%) of roughly 66,000 compounds showed an effect of 50% or more. This excerpt belongs to a sample that is enriched for strong results.

This assay has as its system Trypanosoma brucei. The assay can be described thus: Trypanosoma brucei 72 hour study. The class given is functional, organism-based. Details: scale not given: in the data most compounds retested in dose-response had high values.

For `CN1CCCC(CCC(=O)NCCc2nnc(N)s2)C1` (stereo not drawn), the “Percent Effect” value (30 µM, 30.03 µM) stood at 1.066%.

As for `Cc1ccc(C(=O)N2CCC3(CC2)CCN(CCN(C)C)C3=O)cn1.O=C(O)C(F)(F)F.O=C(O)C(F)(F)F`, for the setting “30.3 µM, […]”, the “Percent Effect” value is reported as -7.554%.

For `COCc1nc(C(=O)NS(=O)(=O)c2c(C)c(C)cc(C)c2C)cs1`, the “Percent Effect” value (30.3 µM, […]) is on record as -6.08%. For the compound `O=C(N1CCOCC1)[C@@]12CCO[C@@H]1CCN(C1CCOCC1)C2.O=C(O)C(F)(F)F`, for the setting “30 µM, 30.03 µM”, the “Percent Effect” value is on record as -13.03%. Take `CN(C)C(=O)C1OC2(CCN(c3ncc(F)cn3)CC2)c2ccccc21.O=C(O)C(F)(F)F` (stereo not drawn): the “Percent Effect” value (30 µM, 30.03 µM) is listed as -1.93%. In the case of `COc1ccc(-c2nnsc2C(=O)N2CCC(C(N)=O)CC2)cc1`, the “Percent Effect” value (30.3 µM, […]) turned out to be 7.87%. With `Cc1ccsc1CN1CC[C@H]2OCC[C@@]2(C(=O)N2CCCO2)C1.O=C(O)C(F)(F)F`, the “Percent Effect” value (30.3 µM, […]) is reported as -14.02%.

As to `Cc1ccccc1C(O)CNS(=O)(=O)Cc1cccc(C#N)c1` (stereo not drawn), the “Percent Effect” value (30.3 µM, […]) was 7.529%. Take `N#Cc1cccc(CS(=O)(=O)NCC(O)Cc2ccccc2)c1` (stereo not drawn): the “Percent Effect” value (30 µM, 30.03 µM) is reported as -15.65%. As to `CCCC(N)CNS(=O)(=O)Cc1cccc(C#N)c1.Cl` (stereo not drawn), for the setting “30.3 µM, […]”, the “Percent Effect” value turned out to be 63.71%.

Take `CCO[C@H]1CO[C@@]2(CCCN(Cc3scnc3C)C2)C1.O=C(O)C(F)(F)F`: the “Percent Effect” value (30 µM, 30.03 µM) is -66.13%. Take `Cc1nc(C)n(CC2CCCN2Cc2ccccn2)n1` (stereo not drawn): the “Percent Effect” value (30.3 µM, […]) is 5.601%.

`c1ccc(-n2ccc(CN3CCCC3Cn3cncn3)n2)cc1` (stereo not drawn): the “Percent Effect” value (10 µM) is listed as -54.26%.

Consider `c1ccc(-n2ccc(CN3CCCC3Cn3cccn3)n2)cc1` (stereo not drawn), for which the “Percent Effect” value (30.3 µM, […]) worked out at 99.68%. The same measure, in the same setting: with `Cc1nc(C)n(CC2CCCN2Cc2ccn(-c3ccccc3)n2)n1` (stereo not drawn) the figure was 99.84%.

On to `Fc1cccc(-n2ccc(CN3CCCC3Cn3cccn3)n2)c1` (stereo not drawn), for which, for the setting “10 µM”, the “Percent Effect” value was -58.75%. For the compound `Cc1nc(C)n(CC2CCCN2Cc2cn(-c3ccccc3)nn2)n1` (stereo not drawn), the “Percent Effect” value (30 µM, 30.03 µM) is recorded as -3.712%. For the compound `O=C(CCN1C[C@@H]2CC[C@H]1C2)N1CCN(c2cccc(Cl)c2)C(=O)C1`, the “Percent Effect” value (30.3 µM, […]) is listed as -18.65%. Regarding `CN1CCN(C2COC3(CCN(c4ccc(C#N)cc4)CC3)C2)CC1.O=C(O)C(F)(F)F` (stereo not drawn), the “Percent Effect” value (30.3 µM, […]) is -31.63%. Turning to `NC(=O)NCC(=O)N1CCCC(OCc2cccnc2)C1` (stereo not drawn), the “Percent Effect” value (30 µM, 30.03 µM) is listed as -86.17%. Still for that read-out and setting: for `O=C(Cn1ccnc1)N1CCCC(OCc2cccnc2)C1` (stereo not drawn) the value was -76.95%; for `NC(=O)CN1CCC(C(=O)N2CCCC(OCc3cccnc3)C2)CC1` (stereo not drawn), 52.75%; for `CCC(NC(=O)CC1CCN(C(C)C)CC1)c1cn2cccnc2n1` (stereo not drawn), -16.96%. Turning to `CN1[C@@H](C(=O)NCC2CC2)C[C@@H]2CN(Cc3ccsc3)C[C@@H]21.O=C(O)C(F)(F)F.O=C(O)C(F)(F)F`, the “Percent Effect” value (30.3 µM, […]) is listed as -75.19%.

As for `O=C1c2cnc(N3CCOCC3)nc2CN1Cc1cccc(F)c1`, the “Percent Effect” value (30 µM, 30.03 µM) is -25.27%. Same read-out and setting: for `Cc1cc(OCCC(=O)NCc2ccc(F)cc2)nnc1C` the value was 71.51%; for `Cc1cc(OCCC(=O)Nc2cccc(F)c2)nnc1C`, 46.79%; for `Cc1cc(OCC(=O)NCc2ccc(F)cc2)nnc1C`, 16.49%. As for `Cc1noc(C)c1CN1CCC2(CC1)C(c1ccccc1)CC(=O)N2C.O=C(O)C(F)(F)F` (stereo not drawn), the “Percent Effect” value (30.3 µM, […]) was -57.86%. The same measure, in the same setting: with `COc1ccc(CC(=O)N2C[C@H]3CN(Cc4ccccn4)C[C@H]3C2)cc1.O=C(O)C(F)(F)F` the figure was -4.643%. With `CC(C)n1ccnc1CN1CCCN(C(=O)c2cccnc2O)CC1`, the “Percent Effect” value (30 µM, 30.03 µM) is listed as -16.49%. As to `Cc1occc1C(=O)N1CCCN(Cc2nccn2C)CC1`, the “Percent Effect” value (30.3 µM, […]) worked out at 4.115%. Same read-out and setting: with `Cc1occc1C(=O)N1CCCN(Cc2nccn2C(C)C)CC1` the figure was 53.23%; with `CCS(=O)(=O)N1Cc2[nH]nc(COCc3cccnc3)c2C1.O=C(O)C(F)(F)F`, -37.05%; with `CC(C)N1CC[C@H]2[C@H](C[C@@H](Cn3cccn3)N2c2nccs2)C1.O=C(O)C(F)(F)F.O=C(O)C(F)(F)F.O=C(O)C(F)(F)F`, -34.12%.

Consider `O=C(O)C(F)(F)F.O=C(O)C(F)(F)F.O=C(O)C(F)(F)F.c1cnn(C[C@@H]2C[C@@H]3CN(CC4CC4)CC[C@@H]3N2c2nccs2)c1`, for which the “Percent Effect” value (30.3 µM, […]) is recorded as 61.8%. On the same count and under the same terms, with `CCC(=O)N1CC[C@H]2[C@H](C[C@@H](Cn3cccn3)N2c2nccs2)C1.O=C(O)C(F)(F)F.O=C(O)C(F)(F)F` the figure was -3.444%.

Take `CC(=O)N1CCC2(CC1)C(=O)N(CC1CCN(C)CC1)c1ccccc12.O=C(O)C(F)(F)F`: the “Percent Effect” value (30.3 µM, […]) is listed as -5.968%. In the case of `CCNc1cc2c(nn1)CCN(C(=O)c1cc3ccccc3o1)C2`, the “Percent Effect” value runs as follows: (10 µM) -51.84%; (30.3 µM, […]) 2.809%.

Regarding `CCNc1cc2c(nn1)CCN(C(=O)c1cc3cc(C)ccc3o1)C2`, the “Percent Effect” value by setting is: (10 µM) -11.72%; (30.3 µM, […]) 30.23%. Take `CCNc1cc2c(nn1)CCN(C(=O)c1cc3nc(C)ccc3o1)C2`: for the setting “30 µM, 30.03 µM”, the “Percent Effect” value is reported as 62.84%. Turning to `Cn1cc(CNC2CCc3c(ccc(=O)n3Cc3ccncc3)C2)cn1.O=C(O)C(F)(F)F.O=C(O)C(F)(F)F` (stereo not drawn), for the setting “30.3 µM, […]”, the “Percent Effect” value was found to be 3.089%. With `CCc1cc(N(C)Cc2ccnc(C)c2)n2nc(C)c(C)c2n1`, the “Percent Effect” value (30 µM, 30.03 µM) is listed as -13.68%. On the same count and under the same terms, for `CCc1cc(N(C)Cc2ccno2)n2nc(C)c(C)c2n1` the value was 69.73%; for `CCc1cc(N(C)Cc2ccncn2)n2nc(C)c(C)c2n1`, 25.26%. As to `CC(=O)N1CCCN(C(=O)c2ccc(=O)n(C)c2)c2ccccc21`, for the setting “30.3 µM, […]”, the “Percent Effect” value is listed as -14.08%.
